Measured values reported in PubChem BioAssay AID778 (Sanford-Burnham Center for Chemical Genomics, 2007).
Screen size: about 96,000 compounds; about 20,000 (21%) were called active. A selection follows. A number with no mark means an inactive call.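 Rule for the calls: active = CYP2C19 inhibition above a set limit at 5 µM in the primary screen (cut at about 50% in these data); inactive = the rest.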

target: Cytochrome P450 2C19 (Homo sapiens) (UniProt P33261); experiment: blockers of cytochrome P450 2C19 activity – biochemical, luminescence, ADME assay, primary screen (AID 778); details: CYP2C19 Supersomes, luciferin-H EGE luminescence, 30 min; at 5 µM; hits give high values;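 note: plate controls were negative control wells for no effect and 2.5 mM tranylcypromine positive control for full effect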
Sequence (P33261 whole entry, looked up): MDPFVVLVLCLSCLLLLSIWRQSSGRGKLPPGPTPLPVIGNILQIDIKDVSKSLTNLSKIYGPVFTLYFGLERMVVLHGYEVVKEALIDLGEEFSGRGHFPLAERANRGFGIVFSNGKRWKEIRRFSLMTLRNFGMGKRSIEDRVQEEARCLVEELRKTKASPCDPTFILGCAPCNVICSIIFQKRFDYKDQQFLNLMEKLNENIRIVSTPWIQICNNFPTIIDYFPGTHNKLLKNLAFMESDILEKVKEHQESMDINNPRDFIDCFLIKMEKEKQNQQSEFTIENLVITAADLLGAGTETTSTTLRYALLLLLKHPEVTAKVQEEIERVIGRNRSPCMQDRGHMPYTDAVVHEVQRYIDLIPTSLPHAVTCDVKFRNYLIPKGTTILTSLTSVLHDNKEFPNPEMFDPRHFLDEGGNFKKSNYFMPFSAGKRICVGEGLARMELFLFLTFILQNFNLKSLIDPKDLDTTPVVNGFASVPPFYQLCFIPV

SMILES	inhibition
CC(NC(=O)C1CCC(CNc2c(N3CCOCC3)c(=O)c2=O)CC1)c1ccccc1 (stereo unspecified)	-2.1%
O=c1nc2s/c(=C\c3ccco3)c(=O)n2nc1Cc1ccccc1	-5.5%
Cc1ccc(OCC(O)CN2CCN(CC(O)COc3ccc(C)cc3Cl)CC2)c(Cl)c1 (stereo unspecified)	-5.7%
Cc1nonc1NC(=O)c1ccccc1Br	-11.9%
CC1CCC2(CC1)NC(=O)N(CC(=O)c1cccn1C)C2=O (stereo unspecified)	9.9%
COc1ccc(C(=O)c2oc3ccc(Br)cc3c2NC(C)=O)cc1	-4%
c1cnc(NC2C3CC4CC(C3)CC2C4)nc1 (stereo unspecified)	26%
O=C(Nc1ccccc1N1CCN(c2ccccc2)CC1)c1cccc(F)c1	79.2% (active)
O=C1c2cccnc2C(=O)N1Cc1cccs1	21.3%
CCOC(=O)c1cnc(SC)nc1Sc1ccc(Cl)cc1Cl	25.2%
NS(=O)(=O)c1ccc(CCNC(=O)Nc2ccc(Cl)cc2)cc1	24.5%
C=CCNC(=S)NNc1ncnc2sc3c(c12)CC(C)(C)OC3	17.9%
CCOc1ccc(CN2CCCN(C)CC2)cc1	-4.6%
O=S(=O)(O)CCN1CCOCC1	2.1%
CCOC(=O)CCC(=O)OCC(=O)NC(C)C1CC2CCC1C2 (stereo unspecified)	10.6%
O=c1c2c(nc3n1CCCCC3)sc1c(O)cccc12	72.2% (active)
O=C(OC(C(=O)NC1CCCC1)c1ccc(F)cc1)c1ccno1 (stereo unspecified)	8.1%
COc1cc2[nH]c(=O)n(CCC(=O)NC3CCN(Cc4ccccc4)CC3)c(=O)c2cc1OC	-19%
COc1ccccc1N1CCN(C(=O)c2ccc(S(=O)(=O)N3CCCCC3)cc2)CC1	28.3%
CC(NC(=O)CSc1nc2c(cc1C#N)CN(C)CC2)c1ccccc1 (stereo unspecified)	79.6% (active)
Cc1ccc(-n2nc(-c3ccco3)cc2C(=O)NCc2cccnc2)cc1	16.2%

SMILES	inhibition
CCOc1ccc(CN(Cc2ccco2)C(c2cccs2)c2nnnn2C(C)(C)C)cc1 (stereo unspecified)	47.8%
Cc1ccc(-c2nc(C)sc2CC(=O)O)cc1	29.8%
COc1ccc(N2C(=O)C3CCCN3C2c2cc(OC)c(OC)cc2OC)cc1 (stereo unspecified)	-12.2%
CC(C)c1ccc(NS(=O)(=O)c2cn(C)c(=O)n(C)c2=O)cc1	34%
CCCCOc1ccc(C(=O)NCc2ccco2)cc1	20.2%
CC(C)C(C(=O)NC1CCCCC1)N(CC1CCCO1)C(=O)CNS(=O)(=O)c1ccc(F)cc1 (stereo unspecified)	-10.8%
COc1ccc(C2CC(c3ccc(C)cc3)Nc3nc(N)nn32)cc1 (stereo unspecified)	13.1%
Cc1ccc(NC(=O)C2CC(c3ccc(F)cc3)=NO2)cc1 (stereo unspecified)	28.2%
O=c1c2ccccc2nc2n1C(CSCc1cccc(C(F)(F)F)c1)CS2 (stereo unspecified)	84.1% (active)
O=c1[nH]c2ccccc2n2c(-c3ccccc3)nnc12	32.6%
CCn1cc(C(=O)NCc2ccc3c(c2)OCO3)c2cc(OC)c(OC)cc2c1=O	15.2%
CCOC(=O)c1cn(CC(=O)Nc2ccc(C(C)C)cc2)nn1	62% (active)
CCOC(=O)C1Cn2c(nc3c(c2=O)C(C)(CC)Cc2ccccc2-3)S1 (stereo unspecified)	97.8% (active)
COC(=O)c1cc(NC(=O)CN2CCC(C(N)=O)(N3CCCCC3)CC2)cc(C(=O)OC)c1	14.3%
Cc1cc(/C=C2/SC(=O)N(CC(=O)OC(C)C)C2=O)c(C)n1C	1.6%
O=C(Cc1ccc(S(=O)(=O)N2CCOCC2)s1)NCCC(c1ccccc1)c1ccccc1	41.9%
COc1ccc(C(=O)Oc2cc(/C=N/NS(=O)(=O)c3ccc(C)cc3)ccc2OC)cc1	4.8%
CSc1cccc(NC(=O)CSc2ccccc2)c1	83.5% (active)
CC(=O)Oc1cc2c(C(=O)NCCN3CCOCC3)c(C)oc2c2ccccc12	34.2%
COc1ccc(Br)cc1CN1CCN(C(=O)c2cccc(OC)c2OC)CC1	74% (active)
O=C(O)c1ccc(NC(=O)C2CCCCC2)cc1	-21.5%

SMILES	inhibition
O=C(C(NS(=O)(=O)c1cccc2nsnc12)c1ccccc1)N1CCN(c2ccccc2)CC1 (stereo unspecified)	86.3% (active)
c1ccc(CCn2nnnc2CN2CCN(C3CCCC3)CC2)cc1	-12%
Cc1ccc(-c2n[nH]c(=S)n2/N=C/c2cc3c(cc2[N+](=O)[O-])OCO3)cc1	0.8%
Cc1c(C)c2cc3c4c(oc3c(C)c2oc1=O)CCCC4	-0.1%
O=C(NC1CCN(Cc2ccccc2)CC1)c1ccccc1F	6.3%
COc1ccc(C2CC(=O)C=C(NCC3CCCO3)C2)cc1 (stereo unspecified)	19.6%
COc1ccc(-n2nc(C(=O)NCC(=O)Nc3cccc(C)n3)c3ccccc3c2=O)cc1	-1.3%
O=C1c2ccccc2C(O)N1Cc1ccccc1Cl (stereo unspecified)	80.7% (active)
Cc1ccc(C(=O)NC2CCN(C(=O)N3CCOCC3)CC2)cc1	-1.3%
COCCn1c(=S)[nH]c2cc(C(=O)NCCc3ccc(OC)c(OC)c3)ccc2c1=O	17.7%
O=C(CN(Cc1ccccc1)C(=O)c1ccc2c(c1)OCCO2)NCc1ccc2c(c1)OCO2	29.2%
CCn1c(SCc2ccc(C)cc2)nnc1-c1nn(-c2ccccc2)ccc1=O	-0.8%
Cn1c(=NC(=O)C2CC2)sc2cc(F)cc(F)c21	13.8%
CC(C)Oc1ccc(C(=O)NC(C)(C)CO)cc1	3.7%
CCOc1ccccc1NC(=O)c1cc(S(=O)(=O)N2CCC3(CC2)OCCO3)ccc1F	9.8%
COc1cc(Cl)c(C)cc1NC(=O)CSc1nnc(-c2ccco2)n1CC(C)C	96.1% (active)
CCOC(=O)C(C)Sc1nc2ccccc2c(=O)n1CC1CCCCC1 (stereo unspecified)	71.3% (active)
CCOC(=O)c1nc(C)n(-c2ccc(Cl)cc2Cl)n1	16.5%
O=C(c1ccco1)N1CCN(C(=O)c2ccc(COc3ccc(F)cc3)o2)CC1	25.1%
